The record followed here is PubChem BioAssay (NCI).

Holding throughout (experiment): NCI-60 one-dose screen, 48 h (100 = growth as untreated, 0 = no growth, -100 = all killed)
In one test the test system is SR leukemia. To be noted: 10 µM unless noted.
The next test relates to RPMI-8226 leukemia. Particulars: 10 µM.
The next test has as its system OVCAR-8 ovarian. Particulars: 10 µM unless noted.
A further test concerns OVCAR-5 ovarian. To be noted: 10 µM unless noted.
For another test, the system named is OVCAR-4 ovarian. Particulars: 10 µM unless noted.
A further test concerns IGROV1 ovarian. To be noted: 10 µM unless noted.
A further test deals with OVCAR-3 ovarian. Particulars: 10 µM unless noted.
In the next test the test system is HS 578T breast. Particulars: 10 µM unless noted.
The next test has as its system NCI/ADR-RES ovarian. To be noted: 10 µM unless noted.
The subject of another test is SK-OV-3 ovarian. Particulars: 10 µM.

SMILES strings stand for the structures. About 83,000 compounds went through this panel and 20% of them were active in at least one assay; those are over-represented in the sample as a whole.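 Step 1: grow cells in 96-well plates. Step 2: add test compound at a single concentration. Step 3: incubate 48 h. Step 4: record percent growth.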 Unmarked numbers belong to inactive results. Activity calls are given as the source filed them. Rule for the calls: active = growth percent below 10; inactive = the rest.

Take `COc1ccc(/C=N\N2CCOCC2)cc1OC1CCCC1`: the growth in the test with SR leukemia is 101%; in the test on RPMI-8226 leukemia, 103%; in the test with OVCAR-8 ovarian, 104%; in the test with OVCAR-5 ovarian, 103%; with OVCAR-4 ovarian it was 97.6%; in the test on IGROV1 ovarian it was 107%. The growth is 114% in the test with OVCAR-3 ovarian, 90.7% in the test with HS 578T breast and 106% in the test on NCI/ADR-RES ovarian.
Take `COC(=O)c1c2c(c(C)[n+]([O-])c1C)C(=O)C(NCc1ccc(O)cc1)=CC2=O`: the growth in the test on SR leukemia was 11.1%; in the test on RPMI-8226 leukemia, -2.15% (active); with OVCAR-8 ovarian, 5.26% (active); in the test on OVCAR-5 ovarian, -17% (active); in the test on OVCAR-4 ovarian it was -97.4% (active); in the test with IGROV1 ovarian, -45% (active). Further, the growth with OVCAR-3 ovarian is -33.1% (active); in the test on HS 578T breast, -22.5% (active); in the test on NCI/ADR-RES ovarian, -6.46% (active).
In the case of `O=C1C(N2CCOCC2)=Cc2cccc3cccc1c23`, the growth is 40.8% with SR leukemia; 105% in the test with RPMI-8226 leukemia; 96.1% in the test on OVCAR-8 ovarian; 103% with OVCAR-5 ovarian; 90.5% with OVCAR-4 ovarian; 95.8% in the test with SK-OV-3 ovarian. The growth in the test on IGROV1 ovarian was 112%; with HS 578T breast, 86.1%; in the test on NCI/ADR-RES ovarian it was 99.8%.
Regarding `CCCC1=NNC(=O)C1`, the growth in the test with SR leukemia is 103%; in the test on RPMI-8226 leukemia, 100%; in the test on OVCAR-8 ovarian, 102%; with OVCAR-5 ovarian it was 103%; in the test with OVCAR-4 ovarian it was 106%; in the test with SK-OV-3 ovarian, 104%. The growth in the test with IGROV1 ovarian was 103%; in the test on HS 578T breast, 110%; in the test with NCI/ADR-RES ovarian, 115%.
As to `COc1cc(OCc2cccc(-c3ccc(C(O)c4nccs4)cc3)c2C)cc(OC)c1C=O` (stereo not drawn), the growth in the test on SR leukemia was 53.1%; with RPMI-8226 leukemia, 22.1%; with OVCAR-8 ovarian it was 59.8%; in the test with OVCAR-5 ovarian it was 16.5%; in the test on OVCAR-4 ovarian it was 15.9%; in the test on IGROV1 ovarian, 21%. Besides, the growth was 48.1% with OVCAR-3 ovarian and 67.1% in the test with HS 578T breast.
Turning to `O=C1/C(=C/c2ccc([N+](=O)[O-])cc2)Oc2ccc(O)cc21`, the growth in the test with SR leukemia was 43%; in the test with RPMI-8226 leukemia it was 34%; with OVCAR-8 ovarian it was 90.7%; with OVCAR-5 ovarian, -9.84% (active); in the test with OVCAR-4 ovarian, 39.7%; with IGROV1 ovarian, 18%. In addition, the growth in the test with OVCAR-3 ovarian is 16.7%; in the test with HS 578T breast, 97.2%; in the test with NCI/ADR-RES ovarian it was 89%.
Turning to `CN1CCN(c2nc(-c3ccncc3)nc3sc4c(c23)CCCCCC4)CC1`, the growth is 32.5% in the test with SR leukemia; 69% with RPMI-8226 leukemia; 82.9% with OVCAR-8 ovarian; 81.3% in the test with OVCAR-5 ovarian; 71.7% in the test on OVCAR-4 ovarian; 72.9% with SK-OV-3 ovarian. Further, the growth with IGROV1 ovarian was 76.2%; with HS 578T breast, 5.17% (active); in the test with NCI/ADR-RES ovarian it was 64.9%.
As to `CN1CCN(C)c2cncc(Br)c2C1=O`, the growth is 84.1% in the test on SR leukemia; 93.8% in the test with RPMI-8226 leukemia; 102% in the test with OVCAR-8 ovarian; 104% with OVCAR-5 ovarian; 115% with OVCAR-4 ovarian; 101% in the test on SK-OV-3 ovarian. In addition, the growth in the test with IGROV1 ovarian is 108%; in the test with NCI/ADR-RES ovarian, 98.3%.
For the molecule `COc1cc(/C=N/NC(=O)c2cnn3c2NC(c2ccccc2)C3)ccc1OC1CCCC1` (stereo not drawn), the growth in the test with SR leukemia is 35.2%; with RPMI-8226 leukemia it was 17.9%; in the test with OVCAR-8 ovarian, 49.1%; in the test on OVCAR-5 ovarian, 59.7%; with OVCAR-4 ovarian, 44.6%; in the test with IGROV1 ovarian, 42.6%. Further, the growth with OVCAR-3 ovarian is -32.9% (active); with HS 578T breast, -18% (active); in the test on NCI/ADR-RES ovarian, 14%.
As to `CCC(C)Oc1cc(/C=N/NC(=O)c2cnn3c2NC(c2ccccc2)C3)ccc1OC` (stereo not drawn), the growth was 25.8% in the test on SR leukemia; 45.7% with RPMI-8226 leukemia; 47.2% in the test on OVCAR-8 ovarian; 61.3% in the test on OVCAR-5 ovarian; 48.3% with OVCAR-4 ovarian; 48.1% in the test on IGROV1 ovarian. Moreover, the growth with OVCAR-3 ovarian was 2.52% (active); in the test on HS 578T breast, -15.1% (active); with NCI/ADR-RES ovarian, 18.6%.
On to `O=C(CCCCCCC(=O)Nc1ccc2c(c1)/C(=C/c1ccc[nH]1)C(=O)N2)NO`, for which the growth was 4.1% (active) with SR leukemia; -19.5% (active) in the test on RPMI-8226 leukemia; 11.2% with OVCAR-8 ovarian; 0.698% (active) in the test on OVCAR-5 ovarian; 23.7% in the test on OVCAR-4 ovarian; 12.2% in the test with SK-OV-3 ovarian. Besides, the growth in the test on IGROV1 ovarian was -4.96% (active); in the test on HS 578T breast, 9.71% (active); in the test on NCI/ADR-RES ovarian, 35.7%.
On to `CCCN1CCN(c2ccc3nc(-c4ccc5nc(-c6ccc(C(F)(F)F)cc6)[nH]c5c4)[nH]c3c2)CC1`, for which the growth was -35.5% (active) in the test with SR leukemia; -29.9% (active) in the test on RPMI-8226 leukemia; -38% (active) with OVCAR-8 ovarian; -25% (active) in the test on OVCAR-5 ovarian; -82.5% (active) in the test on OVCAR-4 ovarian; -83.5% (active) in the test on IGROV1 ovarian. Moreover, the growth is -96.9% (active) in the test with OVCAR-3 ovarian, 4.6% (active) in the test with HS 578T breast and 74% with NCI/ADR-RES ovarian.
Regarding `O=c1c2cc(F)ccc2oc2c(NCCNCCO)nc3ccccc3c12`, the growth is -28.7% (active) with SR leukemia; 32.1% in the test on RPMI-8226 leukemia; 34.1% in the test with OVCAR-8 ovarian; 60.6% in the test on OVCAR-5 ovarian; 37.3% in the test with OVCAR-4 ovarian; 37% in the test on IGROV1 ovarian. The growth was 55% in the test on OVCAR-3 ovarian, 67.1% with HS 578T breast and 48.9% in the test with NCI/ADR-RES ovarian.
As for `CCCCCCCC/C=C\CCCCCCCCOc1cccc(CC(=O)NCC[N+]2(C)CCCC2)c1`, the growth in the test with SR leukemia was 43.1%; with RPMI-8226 leukemia it was 77.3%; with OVCAR-8 ovarian it was 85.5%; in the test with OVCAR-5 ovarian, 53.8%; in the test with OVCAR-4 ovarian it was 77.1%; with IGROV1 ovarian it was -15.7% (active). For the same molecule, the growth in the test on HS 578T breast was 77.5%; in the test with NCI/ADR-RES ovarian it was 108%.
On to `CCCCCCCC/C=C\CCCCCCCCOc1cccc(CC(=O)NCC[N+]2(C)CCOCC2)c1`, for which the growth with SR leukemia was 55.7%; with RPMI-8226 leukemia it was 96.4%; in the test with OVCAR-8 ovarian, 93.8%; in the test with OVCAR-5 ovarian it was 65.5%; in the test on OVCAR-4 ovarian, 90.3%; in the test on IGROV1 ovarian, 0.48% (active). In addition, the growth in the test on OVCAR-3 ovarian is 98.7%; in the test with HS 578T breast, 80.9%; in the test with NCI/ADR-RES ovarian, 112%.
On to `O=C1Nc2ccc(Cl)cc2/C1=N/N=C(c1ccccc1)c1ccccc1`, for which the growth in the test with SR leukemia is 101%; with RPMI-8226 leukemia, 92.9%; with OVCAR-8 ovarian, 96%; with OVCAR-5 ovarian it was 96.2%; in the test on OVCAR-4 ovarian, 85.8%; with IGROV1 ovarian, 77.4%. Also, the results for the growth in the test with OVCAR-3 ovarian, in the test on HS 578T breast and with NCI/ADR-RES ovarian were 105%, 97.3% and 98%, respectively.
On to `O=C(c1ccccc1)C(Br)C(Br)c1cccc([N+](=O)[O-])c1` (stereo not drawn), for which the growth was -33.3% (active) with SR leukemia; -19.4% (active) in the test with RPMI-8226 leukemia; 18.6% in the test with OVCAR-8 ovarian; 73.9% with OVCAR-5 ovarian; 29.3% in the test on OVCAR-4 ovarian; -29.7% (active) in the test on IGROV1 ovarian. Further, the results for the growth in the test with OVCAR-3 ovarian, with HS 578T breast and in the test on NCI/ADR-RES ovarian were -23.4% (active), 91.9% and 51.4%, respectively.
In the case of `N#Cc1c(-c2cccc(F)c2)cc(-c2ccc(Br)s2)[nH]c1=O`, the growth in the test with SR leukemia is 40.7%; in the test on RPMI-8226 leukemia, 73.9%; in the test on OVCAR-8 ovarian, 83.3%; with OVCAR-5 ovarian, 102%; in the test with OVCAR-4 ovarian it was 92%; with IGROV1 ovarian, 67.3%. Besides, the growth was 39.5% in the test with OVCAR-3 ovarian, 69% in the test on HS 578T breast and 44.7% in the test on NCI/ADR-RES ovarian.
In the case of `O=S(=O)(Nc1ccc(Cl)c(Cl)c1)c1ccc(-c2cnc(C3CC3)o2)cc1`, the growth was 43.7% in the test with SR leukemia; 24.6% in the test on RPMI-8226 leukemia; 33.3% in the test on OVCAR-8 ovarian; 34.2% in the test on OVCAR-5 ovarian; 46.4% in the test on OVCAR-4 ovarian; 27% in the test with IGROV1 ovarian. Besides, the growth is -17.8% (active) in the test with OVCAR-3 ovarian, -18.5% (active) with HS 578T breast and 5.86% (active) in the test with NCI/ADR-RES ovarian.
